PubChem BioAssay AID1851 (National Center for Advancing Translational Sciences (NCATS), 2009)
In all, about 16,000 compounds went through this assay and about 5,700 (36%) were called active. Another 24% or so got no clear call; they are omitted. This is one part of the list. Unmarked numbers belong to inactive results. Calls come from the whole dose curve; as a rule, active = well fitted curve in the direction sought with a large enough effect; inconclusive = small, poorly fitted or top-dose-only effect, or effect the other way; inactive = no such curve, though single readings can be large or run the other way.

The compounds below were run against Cytochrome P450 1A2 (Homo sapiens) (UniProt P05177) (assay: Cytochrome panel assay with activity outcomes). Conditions: recombinant CYP, pro-luciferin dealkylation, luminescence, p450-cyp1a2; series mostly up to 57.1 µM; activity, negative = inhibition: at the top concentration.
% is set by controls: 0 for no effect and ±100 for the full control effect.

Cytochrome P450 1A2 (Homo sapiens), sequence (P05177 whole entry, looked up): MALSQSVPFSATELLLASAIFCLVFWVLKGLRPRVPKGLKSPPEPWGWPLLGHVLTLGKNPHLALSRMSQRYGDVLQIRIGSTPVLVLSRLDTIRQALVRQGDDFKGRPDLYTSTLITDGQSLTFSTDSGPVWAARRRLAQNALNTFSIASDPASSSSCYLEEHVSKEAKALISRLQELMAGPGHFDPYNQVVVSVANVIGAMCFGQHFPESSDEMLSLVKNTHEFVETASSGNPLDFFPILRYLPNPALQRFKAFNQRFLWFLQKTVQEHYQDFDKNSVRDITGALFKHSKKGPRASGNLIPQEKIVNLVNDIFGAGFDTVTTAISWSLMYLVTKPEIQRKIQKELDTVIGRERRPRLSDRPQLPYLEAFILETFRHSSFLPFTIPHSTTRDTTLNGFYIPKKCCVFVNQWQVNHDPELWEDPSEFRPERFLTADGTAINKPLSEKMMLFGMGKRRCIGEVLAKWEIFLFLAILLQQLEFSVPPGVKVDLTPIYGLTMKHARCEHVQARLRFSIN

Structure (SMILES) | activity, negative = inhibition | AC50
Cc1ccccc1NC(=O)CSc1nnc(-c2ccccc2)n1-c1ccccc1 | -28.6% | –
O=C(N/N=C\c1cn(-c2ccccc2)nc1-c1ccccc1)c1ccc(Br)o1 | – | 3.55 µM (active)
Fc1nc(N2CCCC2)c(F)c(Oc2ccccc2Oc2c(F)c(F)nc(N3CCCC3)c2F)c1F | -26.3% | –
COc1cc2c(cc1C(F)(F)F)N(C(=O)Nc1cc(F)cc(-c3cccnc3)c1)CC2 | – | 0.316 µM (active)
O=C(c1cc(C(F)(F)F)cc(C(F)(F)F)c1)N1CCC[C@@]2(CCN(Cc3ccccc3)C2)C1 | – | 25.1 µM (active)
CCOC(=O)CSC1=NC(=O)/C(=C\c2ccc(OC(C)=O)cc2)S1 | – | 25.1 µM (active)
COC(=O)CSc1ncc(OC)c(OC)n1 | -22% | –
COc1ccccc1NS(=O)(=O)c1cccc(C(=O)OCC(=O)Nc2cc(C)on2)c1 | – | 14.1 µM (active)
OCCN(Cc1ccccc1)Cc1cccc(Cl)c1Cl | – | 5.62 µM (active)
O=C(c1ccco1)N1CCC2(CC1)CCN(c1ccccc1)CC2 | -19% | –
N#Cc1c(Cl)cccc1-n1ccnc1 | – | 1 µM (active)
O=C1C=C(NCC2CCCO2)C2(CCCCC2)O1 (stereo unspecified) | 11.9% | –
O=C(c1ccco1)N1CCC[C@@]2(CCN(c3cccc(-c4ccccc4)c3)C2)C1 | – | 15.8 µM (active)
COc1ccc(CNC(=O)Nc2cccs2)cc1OC | – | 12.6 µM (active)
c1ccc(-c2noc(-c3ccc4ccccc4c3)n2)cc1 | – | 3.16 µM (active)
Cn1nc(C(F)(F)F)c(/C=N/OC(=O)c2ccc(Cl)cc2)c1Cl | – | 12.6 µM (active)
Cc1cccc2c1Oc1ccccc1[C@@H]2NC(=O)c1ccc([N+](=O)[O-])cc1 | – | 1 µM (active)
O=c1c[n+](CCCC[n+]2cc(=O)o[nH]2)[nH]o1 | 2.3% [at 11.4 µM] | –
CCOC(=O)n1c(=O)n(Cc2c(Cl)cccc2Cl)c2ccccc21 | – | 14.1 µM (active)
O=P(O)(COc1ccccc1)COc1ccccc1 | -1.64% | –
COc1ccc(CCn2c3c(c(=O)[nH]c2=O)C(NC(=O)c2cccs2)(C(F)(F)F)C(=O)N3)cc1OC (stereo unspecified) | -9.34% | –
CC(C)=CCC/C(C)=C/CC/C(C)=C/CSc1ccccc1C(=O)O | – | 12.6 µM (active)
CC(C)[C@H]1C(=O)C(C(N)=O)=C(O)[C@]2(O)C(=O)C3=C(O)c4c(O)ccc(N(C)C)c4C[C@H]3C[C@@H]12 | -1.01% | –

Structure (SMILES) | activity, negative = inhibition | AC50
CC(C)=CCC/C(C)=C/CO/N=C1/C[C@@H](O)[C@@H](O)[C@@H]2[C@@H]3C(=O)N(C4CCCCC4)C(=O)[C@H]3CC[C@@H]12 | -3% [at 11.4 µM] | –
CCCCc1c2ccccc2nc2[nH]c3ccccc3c12 | – | 0.2 µM (active)
O=C(CCCN1C(=O)C2C3C=CC(C3)C2C1=O)N1CCN(c2ccccc2)CC1 (stereo unspecified) | -21.3% | –
CC(=O)N1CC2(CC2)CC1c1ccccc1 (stereo unspecified) | 14.3% | –
COc1ccc2[nH]cc(CCNc3ccnc(-c4ccc(N(C)C)cc4)n3)c2c1 | – | 0.631 µM (active)
C[C@@H](CNC(N)=O)NC(N)=O | -12.2% [at 11.4 µM] | –
C#CCCCO/N=C1/[C@H]2O[C@@H]2[C@@H](O)[C@H]2[C@H]1CCn1c(=O)n([C@@H](CC)c3ccccc3)c(=O)n12 | -5% [at 11.4 µM] | –
COc1ccc(-c2nnc3n2N=C(C)CS3)cc1 | – | 1.41 µM (active)
CC(C)C(NC(=O)C12CC3CC(CC(C3)C1)C2)C(=O)NC1=NCCS1 (stereo unspecified) | -16.5% | –
COc1ccc(/C=C(/C#N)C(=O)Nc2cc(C)ccc2C)cc1C(=O)O | -0.1% | –
CCCN1CC=C2C(C#N)=C(N)C(C#N)(C#N)C(c3cc(OC)ccc3OC)C2C1 (stereo unspecified) | – | 31.6 µM (active)
NS(=O)(=O)c1ccc(N=Nc2c(O)c(C(=O)O)cc3ccccc23)cc1 | -20.8% [at 11.4 µM] | –
Cc1cccc(CNc2ccnc(-c3ccccc3C(F)(F)F)n2)c1 | – | 6.31 µM (active)
CN(C)c1ncnc2ccc(-c3ccccc3C(F)(F)F)cc12 | – | 0.631 µM (active)
CC(C)C(=O)N[C@@H]1CCCN1C(=O)/C=C\c1ccccc1 | 0.0238% [at 11.4 µM] | –
CC(C)CN1CC2(CCN(C(=O)c3cccc(F)c3)CC2)C1 | 3.33% | –
Cc1ccc(C(=O)NCCCN2CCOCC2)cc1N1CCCC1=O | -2.59% | –
N#Cc1c(-c2ccccc2)nc2n(c1=O)CCS2 | – | 3.16 µM (active)
O=C1CCCC=C1[C@H](O)c1ccc([N+](=O)[O-])cc1 | -7.01% [at 11.4 µM] | –
CC(C)n1nnnc1SCC(=O)NCCc1ccccc1 | – | 12.6 µM (active)
O=c1c(-c2cccs2)nc2cncnc2n1-c1ccccc1 | – | 12.6 µM (active)
COc1ccc(Oc2nc(C)cc(C)c2S(=O)(=O)c2ccc(C)cc2)cc1 | -22.5% | –
[O-][N+](CCO)(CCO)c1ncnc2nc[nH]c12 | -5.88% [at 11.4 µM] | –

Structure (SMILES) | activity, negative = inhibition | AC50
COc1ccc(N2C(=O)CCC(C(=O)O)C2c2ccc(F)cc2)cc1 (stereo unspecified) | 3.19% | –
CCCC1(C(=O)OC)C=C2C(=C(c3ccccc3)C(=O)C2C)CN1 (stereo unspecified) | – | 15.8 µM (active)
O=C(OCc1ccccn1)c1ccc(COc2ccccc2Cl)o1 | – | 7.08 µM (active)
COC(=O)CCSc1cc([N+](=O)[O-])cc2c1c(C1OCCS1)nn2-c1ccccc1 (stereo unspecified) | – | 28.2 µM (active)
CCn1c(=N)c(S(=O)(=O)c2ccc(F)cc2)cc2c(=O)n3ccccc3nc21 | – | 1.58 µM (active)
O=C(Nc1ccc(Br)cc1)c1ccc(CSC2=NCCS2)cc1 | -23.7% | –
COc1ccc(NC(=O)N2CCCC3(CCN(C(=O)c4c(C)noc4C)CC3)C2)cc1 | 12.3% | –
CC(=O)Nc1cc(C(F)(F)F)ccc1Oc1cccc(Br)c1 | – | 10 µM (active)
Cc1cc(C)cc(Oc2coc3cc(OC(=O)c4cccs4)ccc3c2=O)c1 | – | 2 µM (active)
CC(=O)OC[C@@H]1O[C@@H](O/N=C2/C[C@@H](O)[C@@H](O)[C@@H]3[C@H]4C(=O)N(c5ccc(F)cc5F)C(=O)[C@@H]4CC[C@@H]23)[C@H](OC(C)=O)[C@H](OC(C)=O)[C@@H]1OC(C)=O | 2.88% [at 11.4 µM] | –
CCCNc1c(F)c(F)c2c(C)c3ccccc3nc2c1F | – | 0.708 µM (active)
O=C(O)CSc1nnc2c3ccccc3c3ccccc3c2n1 | – | 0.0794 µM (active)
CS(=O)(=O)N1CCC2(CCN(C(=O)Nc3cccc(F)c3)CC2)CC1 | -12.6% | –
COc1ccc2c(Cl)c(-c3nnco3)sc2c1 | – | 0.794 µM (active)
CCN(CC)Cc1c(O)ccc2c(=O)c(Oc3ccccc3OC)coc12 | 39.3% | –
COc1cc(CN2CCN(C(=O)CC(C)C)CC2)cc(OC)c1OC | -13.1% | –
NC(=O)c1ccc(-c2ncc(-c3ccccc3)o2)cc1 | – | 0.631 µM (active)
COc1ccccc1CNC(=O)C/C(C)=N/NC(=O)Cc1ccccc1 | -20.9% | –
c1ccc(C2=NN[C@@H]3c4ccccc4-c4ccccc4N3C2)cc1 | – | 0.2 µM (active)
COc1ccc(C(=O)NC2(C(F)(F)F)C(=O)Nc3c2c(=O)[nH]c(=O)n3CCc2ccc(OC)c(OC)c2)cc1 (stereo unspecified) | -2.71% | –
CC[C@@H](C)[C@H]1O[C@]2(CC[C@@H]1C)C[C@@H]1C[C@H](C/C=C(/C)[C@H](O[C@@H]3C[C@H](OC)[C@H](O[C@@H]4C[C@H](OC)[C@@H](O)[C@H](C)O4)[C@H](C)O3)[C@@H](C)/C=C\C=C3CO[C@@H]4[C@H](O)C(C)=C[C@@H](C(=O)O1)[C@]34O)O2 (tested in a mixture with another compound) | -15.8% | –
CCCCN1C(=O)CC(Sc2ccccc2C(=O)O)C1=O (stereo unspecified) | -6.77% | –
CC(C)Nc1cc(C(F)(F)F)nc(-c2ccccn2)n1 | – | 1.58 µM (active)

Structure (SMILES) | activity, negative = inhibition | AC50
CCCNC(=O)N1CCC(C(=O)c2ccc(F)cc2)CC1 | -5.51% | –
CCOc1ccccc1/C=C(\C#N)C(N)=O | – | 2 µM (active)
c1ccc(C(CCN2CC3CCC(CC3)C2)c2ccccc2)cc1 | 9.33% [at 11.4 µM] | –
C[C@@H](C(=O)Nc1ccc2ccccc2c1)[C@@H]1C[C@@]1(C)[C@@H](NC(=O)c1ccncc1Cl)c1ccccc1 | – | 25.1 µM (active)
CCCC12CN3CC(CCC)(CN(C1)C3C(O)C(O)C(O)CO)C2=O (stereo unspecified) | 1.15% | –
COc1ccc(-n2c(=O)c(-c3cccc(C#N)c3)nc3cnc(N4CCNCC4)nc32)cc1 | – | 15.8 µM (active)
CC(C)CO/N=C1/C[C@@H](O)[C@@H](O)[C@@H]2[C@@H]3C(=O)N(Cc4ccc5c(c4)OCO5)C(=O)[C@H]3CC[C@@H]12 | -7.54% [at 11.4 µM] | –
Clc1ccc(Cc2nc(-c3cccnc3)no2)cc1 | – | 1 µM (active)
COCC(=O)N1CCC2(CC1)CN(Cc1ccccc1OC)C2 | 19.2% | –
COc1ccc(NC(=O)N2CCCC3(CCN(C(=O)c4ccco4)CC3)C2)cc1 | -10.2% | –
Cc1sc(NC(=O)C2CCCCC2C(=O)O)c(C(N)=O)c1C (stereo unspecified) | – | inactive
Cc1ccc(SCCNC(=S)Nc2ccc(C)c(C)c2)cc1 | – | 11.2 µM (active)
Cc1ccccc1OCC(=O)N/N=C1\CCOc2c(C)cccc21 | -14% | –
CC1=NNC(=O)C1CCC(=O)N/N=C\c1ccccc1[N+](=O)[O-] (stereo unspecified) | -21.8% | –
CC1CC(C)CN(C(=O)CSc2nnc(CSc3ncccn3)n2C)C1 (stereo unspecified) | -0.204% | –
Cc1ccccc1/C=C1\OC(=O)c2ccccc21 | – | 1.26 µM (active)
Cn1c(SCC(=O)N2CCN(S(=O)(=O)c3ccccc3)CC2)nc2ccccc21 | -17.9% | –
CCCCCCC1CC(C)(/C(C)=N/NC(N)=O)OC1=O (stereo unspecified) | -17.7% | –
Cc1cc(=O)[nH]c2ccccc12 | – | 15.8 µM (active)
CCOC(=O)C1CCCN(C(=O)C2CCN(S(=O)(=O)N3CCC4(CC3)OCCO4)CC2)C1 (stereo unspecified) | -7.11% | –
CN1CCN(c2ncc3nc(-c4cccs4)c(=O)n(Cc4cccs4)c3n2)CC1 | – | 15.8 µM (active)
O=C1C2C3C=CC(C3)C2C(=O)N1/N=C/c1cn(Cc2ccc(F)cc2)c2ccccc12 (stereo unspecified) | -24.6% | –
